B2AR ag: beta2AR agonists driving receptor internalization, primary screen, cell-based, FAP fluorogen, flow cytometry | actives 0.43% (n = 340,000) | Beta-2 adrenergic receptor (Homo sapiens), P07550 | Am2.2-beta2AR cells | response, % (no concentration beside the values);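 active means response above a set limit, near 3 SD of response in nonfluorescent compounds, cut at about 42% in these data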
Target sequence (P07550 whole entry, looked up): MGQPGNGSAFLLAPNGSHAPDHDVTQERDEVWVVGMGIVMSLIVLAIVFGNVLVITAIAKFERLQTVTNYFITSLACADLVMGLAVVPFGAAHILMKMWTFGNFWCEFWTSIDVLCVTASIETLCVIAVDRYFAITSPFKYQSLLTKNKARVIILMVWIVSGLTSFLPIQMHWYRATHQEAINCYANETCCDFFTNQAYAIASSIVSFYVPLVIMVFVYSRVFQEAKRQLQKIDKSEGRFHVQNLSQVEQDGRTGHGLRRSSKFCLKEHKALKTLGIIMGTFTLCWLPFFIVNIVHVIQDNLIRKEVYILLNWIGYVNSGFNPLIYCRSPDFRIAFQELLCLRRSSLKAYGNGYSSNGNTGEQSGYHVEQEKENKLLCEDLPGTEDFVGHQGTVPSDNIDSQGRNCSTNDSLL
Peg3 promoter: Peg3 promoter-driven luciferase inhibitors, primary screen, cell-based, HeLa, luciferase luminescence; HeLa PEG-Prom luciferase reporter, overnight; inhibition, % at 20 µM; actives 1.7% (n = 360,000); AID 588405, 2011;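 active means inhibition of at least 50% at 20 µM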
MITF TRPM1 inh: inhibitors of MITF-dependent TRPM1 promoter reporter, primary screen, cell-based, SK-MEL-5, single point, luciferase | SK-MEL-5 TRPM1 promoter luciferase, 24 h | inhibition, % at 12.5 µM | actives 0.83% (n = 330,000) | AID 488899, 2010;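 active means mean inhibition across replicates of 60% or more, whatever share of single replicates reaches that level; inconclusive means some that reach 60%, reason not given; inactive means mean inhibition across replicates below 60%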
KKLEB tox: cytotoxicity in KKLEB CF airway cells, primary screen, cytotoxicity control for CF NF-kB inhibitor project, cell-based, uHTS, fluorescence assay plates. activity change (cytotoxicity), % at 5 µM. actives 0.36% (n = 360,000). KKLEB CF airway cells viability, ATPlite luminescence, overnight; hits give low values; cells stimulated with P. aeruginosa culture filtrate. AID 602141, 2011;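 active means corrected activity change at or below -50% at 5 µM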
CF NFkB inh: inhibitors of PAF-induced NF-kB signaling, primary screen, cell-based, GFP fluorescence, uHTS; KKLEB NF-kB-GFP reporter, GFP fluorescence overnight; inhibition, % at 5 µM; actives 0.86% (n = 360,000);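 active means at least 50% inhibition at 5 µM, scaled per plate between neutral and stimulator controls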;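 further: PAF is a Pseudomonas aeruginosa culture filtrate used as stimulus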
HIF-2a inh: HIF-2a reporter inhibitors, primary screen, luminescence, 786-0 RCC cells; 786-0 RCC cells HIF-2a reporter, luciferase luminescence, overnight; inhibition, % at 18.8 µM; actives 0.72% (n = 360,000); AID 624352, 2012;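 active means inhibition of the luminescence signal of 40% or more relative to plate controls, in a single-dose primary screen at 18.75 µM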
Mdm2-MdmX confirm: retested Mdm2-MdmX interaction blockers, confirmation, cell-based, luminescence, single concentration, set 2 | inhibition, % at 8 µM | SaOS-2 split-luciferase Mdm2/MdmX complementation | actives 99% (n = 740) | shares compounds with HIF-2a inh;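 active means mean inhibition of the luminescence signal across two replicates at or above 26 percent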
HIF-2a conf: HIF-2a reporter inhibitor retest, confirmation, luminescence, 786-0 RCC cells. shares compounds with HIF-2a inh. HIF-2a luciferase reporter luminescence, overnight. inhibition, % at 18.8 µM. actives 56% (n = 1,800). AID 651580, 2012;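 active means mean inhibition across four replicates of at least 40 percent at the single tested concentration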
HIF-1a counter: HIF-1a luciferase reporter signal reduction – MiaPaCa-2 cells, single concentration, counter-screen for HIF-2a inhibitor project, confirmation | shares compounds with HIF-2a inh | MiaPaCa-2 HIF-1a luciferase reporter, desferoxamine, overnight | inhibition, % at 18.8 µM | actives 72% (n = 1,800);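 active means mean inhibition of the reporter signal across four replicates at the single tested dose of 50% or more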
Large screens that a line does not name were inactive (follow-up assays come after a bar, where shown). In the library only some 2.8% were active in any assay of this set; here they are far more common.

CC(C)c1ccc(CC(=O)N2CCC2(C)C(=O)NCc2cccc3ccccc23)cc1 (stereo not drawn)	none (no result: B2AR ag, MITF TRPM1 inh)
CCN(CC)CCN1C(=O)/C(=C\c2ccc(Cl)c([N+](=O)[O-])c2)SC1=Nc1ccc(OC)cc1	Peg3 promoter 102, MITF TRPM1 inh 94, KKLEB tox -82, CF NFkB inh 99, HIF-2a inh 96 | HIF-2a conf 54 | HIF-1a counter 104
COc1ccc(OC)c(NC(=O)C2(C)CCN2C(=O)CCC2CCCC2)c1 (stereo not drawn)	none (no result: B2AR ag, MITF TRPM1 inh)
FC(F)(F)c1nnc(-c2ccccc2)nc1Sc1ccc(Cl)cc1	Peg3 promoter 73.8, HIF-2a inh 61.7 | HIF-2a conf 48.1 | HIF-1a counter 91.1
COc1ccc(C(C)(O)c2nc(-c3ccc(OC)nc3)cs2)cc1 (stereo not drawn)	none (no result: B2AR ag, MITF TRPM1 inh)
Cc1cc(C)n2nc(CNS(=O)(=O)c3ccc(C(C)(C)C)cc3)nc2n1	none (no result: B2AR ag, MITF TRPM1 inh)
CCN(CC)C(=O)C1=C(C)N(CCCOC)C(=O)C(CC(=O)NCC2CCCCC2)C1 (stereo not drawn)	none (no result: B2AR ag, MITF TRPM1 inh)
CC(C)(C)OC(=O)N1Cc2ccccc2C[C@H]1C(=O)NCC(=O)Nc1ccc2c(c1)OCCO2	HIF-2a inh 47.1 | HIF-2a conf 58.0 | HIF-1a counter 80.7
COC(=O)CCCNC(=O)CCc1nnc(-c2ccc(-c3ccccc3)cc2)o1	HIF-2a inh 48.2 | HIF-2a conf 52.4 | HIF-1a counter inactive
Cc1cc(N2CCN(C)CC2)nc2ccc(NC(=S)N3CCCCC3)cc12	none
O=C(CNc1ccc(Br)cc1)Nc1ccc(S(=O)(=O)N2CCCCC2)cc1	none (no result: B2AR ag, MITF TRPM1 inh)
CCCCC(NC(=O)CCc1c(C)c2cc3c4c(oc3c(C)c2oc1=O)CCCC4)C(=O)O (stereo not drawn)	HIF-2a inh 52.7 | HIF-2a conf 54.7 | HIF-1a counter inactive
CN(C)c1ncnc2c1ncn2[C@H]1CN(CCN2CCOCC2)C[C@@H](CO)O1	none (no result: B2AR ag, MITF TRPM1 inh)
CCn1c(C)nc2cc(-c3nc4n(n3)Cc3ccccc3-4)ccc21	Peg3 promoter 113.9, MITF TRPM1 inh 97.5, KKLEB tox -87.7, HIF-2a inh 91.2 | Mdm2-MdmX confirm 100.5
O=C(Nc1ccc(F)cc1)Nc1cc(OCC(F)(F)F)cc(OCC(F)(F)F)c1	MITF TRPM1 inh 81.1 | Mdm2-MdmX confirm 93.5
COC(=O)c1cc(=O)n(-c2ccc(F)cc2)c(=Nc2ccc(F)cc2)s1	Peg3 promoter 93.1, HIF-2a inh 53.2 | HIF-2a conf 66.1 | HIF-1a counter 91.5
CC(C)c1ccc(CNC(=O)C2(C)CCCN2C)cc1 (stereo not drawn)	none (no result: B2AR ag, MITF TRPM1 inh)
Cc1cc(C)nc(SCc2ccc(C(=O)NNC(=O)Nc3cccc(Cl)c3)cc2)n1	Peg3 promoter 75.1, HIF-2a inh 89.8 | HIF-2a conf 49.6 | HIF-1a counter 104.8
O=C(COc1coc(CN2CCc3ccccc3C2)cc1=O)Nc1cccc(F)c1	none
O=C(/C=C/c1ccccc1)c1ccccc1	none
O=C(OCn1ncc(Cl)c(Cl)c1=O)c1ccccc1Cl	Peg3 promoter 101.5, MITF TRPM1 inh 110.9, KKLEB tox -89.9, CF NFkB inh 98.7, HIF-2a inh 95.4 | HIF-2a conf 98.0 | HIF-1a counter 106.0
Cc1ccc(S(=O)(=O)NCc2ccccc2Br)cc1	none (no result: B2AR ag, Peg3 promoter, MITF TRPM1 inh, KKLEB tox, CF NFkB inh)
Cc1ccc(Cc2c(C3CCCCC3)nc3ccc(Cl)cn23)cc1	none (no result: B2AR ag, MITF TRPM1 inh)
